From the supplement of paper PMC10849652
Of roughly 7,900 targets only a part is listed; those with a hit were picked by preference. About 0.6% of all pairs of compound and target were hits. Values without a mark were called inactive.

Key:
Experiment in all cases: log2 fold change, soluble protein after heating vs DMSO (PISA); higher = thermal stabilisation; K562 cells, 10 uM, 30 min; active = over 0.2 and 3.5 SD of the protein, either way, in both replicates (recomputed)
ZC3H8 = ZC3H8 (UniProt Q8N5P1)
Sequence of ZC3H8 (Q8N5P1 whole entry, looked up): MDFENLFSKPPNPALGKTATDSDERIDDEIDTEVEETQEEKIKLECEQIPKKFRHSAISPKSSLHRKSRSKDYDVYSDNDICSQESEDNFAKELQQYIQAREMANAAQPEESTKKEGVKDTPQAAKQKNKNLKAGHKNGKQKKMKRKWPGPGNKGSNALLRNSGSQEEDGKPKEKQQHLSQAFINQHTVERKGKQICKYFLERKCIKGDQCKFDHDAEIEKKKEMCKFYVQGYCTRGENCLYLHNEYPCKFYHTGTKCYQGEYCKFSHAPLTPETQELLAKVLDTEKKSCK
Summary of the method: (§1)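 For each measurement, 10 μM compound was applied for 30 min to K562 cells at 2×10^6 cells/mL. Aliquots were heated for 3 min across 48°C-58°C, pooled, and extracted in PBS with 0.5% NP-40 at 4°C; the supernatant after 21,000xg for 90 min was soluble protein. This was quantified by TMTpro 16plex LC-MS/MS with channel sums equalised, and thermal stability was reported relative to control samples from duplicates, on a log2 fold-change scale.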

ZC3HC1 = ZC3HC1 (UniProt Q86WB0)
Sequence of ZC3HC1 (Q86WB0 whole entry, looked up): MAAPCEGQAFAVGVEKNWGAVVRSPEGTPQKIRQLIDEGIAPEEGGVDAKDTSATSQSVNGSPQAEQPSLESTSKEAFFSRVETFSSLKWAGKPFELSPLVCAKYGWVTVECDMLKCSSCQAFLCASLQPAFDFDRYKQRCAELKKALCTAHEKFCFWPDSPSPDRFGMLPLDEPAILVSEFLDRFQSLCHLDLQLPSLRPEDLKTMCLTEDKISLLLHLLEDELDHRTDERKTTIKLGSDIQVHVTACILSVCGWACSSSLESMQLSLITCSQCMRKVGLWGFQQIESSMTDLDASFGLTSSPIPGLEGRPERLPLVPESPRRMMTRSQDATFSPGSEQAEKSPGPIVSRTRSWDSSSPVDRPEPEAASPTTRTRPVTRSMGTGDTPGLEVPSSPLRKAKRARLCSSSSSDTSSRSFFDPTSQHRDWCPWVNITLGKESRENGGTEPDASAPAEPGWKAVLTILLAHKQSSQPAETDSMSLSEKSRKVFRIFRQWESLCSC
Summary of the method: as §1

ZCCHC9 = ZCCHC9 (UniProt Q8N567)
Sequence of ZCCHC9 (Q8N567 whole entry, looked up): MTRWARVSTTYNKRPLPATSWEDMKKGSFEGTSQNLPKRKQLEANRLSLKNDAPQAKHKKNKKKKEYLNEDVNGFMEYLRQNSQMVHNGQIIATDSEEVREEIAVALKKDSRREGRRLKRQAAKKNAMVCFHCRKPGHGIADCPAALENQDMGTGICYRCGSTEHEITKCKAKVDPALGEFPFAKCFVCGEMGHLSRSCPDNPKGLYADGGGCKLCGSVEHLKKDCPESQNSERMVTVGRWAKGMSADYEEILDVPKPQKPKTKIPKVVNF
Summary of the method: as §1

ZDHHC17 = ZDHHC17 (UniProt Q8IUH5)
Sequence of ZDHHC17 (Q8IUH5 whole entry, looked up): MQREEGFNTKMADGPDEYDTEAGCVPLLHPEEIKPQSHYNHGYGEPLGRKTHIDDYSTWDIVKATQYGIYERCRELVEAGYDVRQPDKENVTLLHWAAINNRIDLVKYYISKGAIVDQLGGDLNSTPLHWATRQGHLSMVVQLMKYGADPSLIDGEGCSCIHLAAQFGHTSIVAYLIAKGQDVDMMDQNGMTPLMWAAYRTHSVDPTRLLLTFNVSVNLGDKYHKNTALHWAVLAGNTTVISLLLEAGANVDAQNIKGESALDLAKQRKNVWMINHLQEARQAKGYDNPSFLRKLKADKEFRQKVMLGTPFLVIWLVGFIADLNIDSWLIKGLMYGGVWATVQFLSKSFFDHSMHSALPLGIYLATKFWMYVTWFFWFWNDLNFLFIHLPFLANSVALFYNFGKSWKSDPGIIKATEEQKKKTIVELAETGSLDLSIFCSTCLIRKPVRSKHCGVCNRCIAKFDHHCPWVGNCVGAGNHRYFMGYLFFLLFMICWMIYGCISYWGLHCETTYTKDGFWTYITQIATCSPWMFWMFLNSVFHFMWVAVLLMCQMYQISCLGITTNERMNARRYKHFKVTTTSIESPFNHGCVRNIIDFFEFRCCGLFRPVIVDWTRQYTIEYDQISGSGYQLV
Summary of the method: as §1

ZDHHC20 = ZDHHC20 (UniProt Q5W0Z9)
Sequence of ZDHHC20 (Q5W0Z9 whole entry, looked up): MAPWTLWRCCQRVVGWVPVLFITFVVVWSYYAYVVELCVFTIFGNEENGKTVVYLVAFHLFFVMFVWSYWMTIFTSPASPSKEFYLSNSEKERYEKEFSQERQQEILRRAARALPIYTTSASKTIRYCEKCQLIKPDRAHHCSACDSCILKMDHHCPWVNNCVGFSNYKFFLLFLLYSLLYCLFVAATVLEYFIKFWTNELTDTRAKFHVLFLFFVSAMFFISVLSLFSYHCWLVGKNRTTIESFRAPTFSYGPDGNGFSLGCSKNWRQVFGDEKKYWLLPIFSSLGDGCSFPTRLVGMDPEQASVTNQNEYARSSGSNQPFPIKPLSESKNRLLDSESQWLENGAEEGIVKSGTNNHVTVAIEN
Summary of the method: as §1

ZDHHC5 = ZDHHC5 (UniProt Q9C0B5)
Sequence of ZDHHC5 (Q9C0B5 whole entry, looked up): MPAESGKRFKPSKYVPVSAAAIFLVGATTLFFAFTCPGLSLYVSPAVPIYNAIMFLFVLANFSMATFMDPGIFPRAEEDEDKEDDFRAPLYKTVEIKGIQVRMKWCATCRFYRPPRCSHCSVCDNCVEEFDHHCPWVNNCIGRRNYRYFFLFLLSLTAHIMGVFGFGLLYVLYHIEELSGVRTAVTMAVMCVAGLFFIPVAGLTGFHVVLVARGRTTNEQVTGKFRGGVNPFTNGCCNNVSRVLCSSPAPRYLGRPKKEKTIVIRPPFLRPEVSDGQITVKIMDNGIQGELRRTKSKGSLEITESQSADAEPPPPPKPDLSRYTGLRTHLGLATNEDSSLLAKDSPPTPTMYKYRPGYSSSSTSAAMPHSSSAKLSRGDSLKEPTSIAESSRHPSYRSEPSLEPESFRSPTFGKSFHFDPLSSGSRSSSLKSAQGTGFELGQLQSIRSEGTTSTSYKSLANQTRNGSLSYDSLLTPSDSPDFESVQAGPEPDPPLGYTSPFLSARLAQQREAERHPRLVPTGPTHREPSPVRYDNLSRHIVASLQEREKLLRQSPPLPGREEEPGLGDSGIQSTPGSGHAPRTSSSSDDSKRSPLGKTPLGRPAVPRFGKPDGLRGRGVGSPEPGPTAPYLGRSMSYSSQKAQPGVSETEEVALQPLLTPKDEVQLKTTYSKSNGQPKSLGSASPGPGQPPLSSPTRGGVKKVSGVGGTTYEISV
Summary of the method: as §1

ZDHHC7 isoform 2 = ZDHHC7 isoform 2 (UniProt Q9NXF8)
Sequence of ZDHHC7 isoform 2 (Q9NXF8 whole entry, looked up, canonical isoform): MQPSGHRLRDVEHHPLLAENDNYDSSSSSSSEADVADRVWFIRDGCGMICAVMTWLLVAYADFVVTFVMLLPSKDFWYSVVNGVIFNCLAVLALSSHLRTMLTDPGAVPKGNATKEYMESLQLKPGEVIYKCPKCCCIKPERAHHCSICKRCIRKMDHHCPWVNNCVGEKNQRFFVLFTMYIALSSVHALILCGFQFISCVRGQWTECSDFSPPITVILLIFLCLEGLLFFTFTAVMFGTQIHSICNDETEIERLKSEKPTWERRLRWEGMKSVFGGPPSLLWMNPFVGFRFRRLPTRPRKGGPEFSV
Summary of the method: as §1

ZDHHC6 = ZDHHC6 (UniProt Q9H6R6)
Sequence of ZDHHC6 (Q9H6R6 whole entry, looked up): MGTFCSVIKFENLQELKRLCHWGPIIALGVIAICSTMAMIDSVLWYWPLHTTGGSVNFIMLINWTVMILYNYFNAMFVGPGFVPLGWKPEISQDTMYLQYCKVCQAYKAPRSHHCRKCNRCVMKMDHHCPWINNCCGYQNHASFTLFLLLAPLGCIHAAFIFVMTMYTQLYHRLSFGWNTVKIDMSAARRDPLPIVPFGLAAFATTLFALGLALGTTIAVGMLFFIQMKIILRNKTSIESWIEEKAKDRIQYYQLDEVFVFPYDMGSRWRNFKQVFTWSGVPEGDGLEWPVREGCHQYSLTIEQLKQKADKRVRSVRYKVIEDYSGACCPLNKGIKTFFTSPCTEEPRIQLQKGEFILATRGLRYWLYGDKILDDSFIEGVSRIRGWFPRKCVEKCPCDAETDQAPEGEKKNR
Summary of the method: as §1

ZDHHC8 isoform 3 = ZDHHC8 isoform 3 (UniProt Q9ULC8)
Sequence of ZDHHC8 isoform 3 (Q9ULC8 whole entry, looked up, canonical isoform): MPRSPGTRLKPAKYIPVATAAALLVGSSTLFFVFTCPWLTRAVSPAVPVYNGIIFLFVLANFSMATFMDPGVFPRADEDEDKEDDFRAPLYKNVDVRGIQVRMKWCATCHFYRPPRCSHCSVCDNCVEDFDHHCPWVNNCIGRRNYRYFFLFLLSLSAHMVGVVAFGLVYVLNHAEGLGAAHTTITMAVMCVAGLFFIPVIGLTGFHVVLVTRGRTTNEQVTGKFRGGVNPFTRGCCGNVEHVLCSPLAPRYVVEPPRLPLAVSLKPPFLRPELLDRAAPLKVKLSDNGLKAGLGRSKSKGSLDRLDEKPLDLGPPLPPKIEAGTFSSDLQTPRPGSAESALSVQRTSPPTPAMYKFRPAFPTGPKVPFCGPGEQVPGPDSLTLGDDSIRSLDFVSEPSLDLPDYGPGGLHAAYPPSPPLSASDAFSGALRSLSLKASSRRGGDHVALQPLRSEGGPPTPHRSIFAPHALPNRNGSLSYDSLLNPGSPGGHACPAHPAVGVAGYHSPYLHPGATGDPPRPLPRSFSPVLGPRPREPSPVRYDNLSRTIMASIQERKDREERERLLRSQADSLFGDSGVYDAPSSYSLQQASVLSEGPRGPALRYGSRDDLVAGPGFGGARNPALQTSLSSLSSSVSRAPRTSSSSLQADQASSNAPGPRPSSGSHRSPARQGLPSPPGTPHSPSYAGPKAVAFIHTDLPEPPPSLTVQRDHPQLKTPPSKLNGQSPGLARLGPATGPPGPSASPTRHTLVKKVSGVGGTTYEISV
Summary of the method: as §1

Compound | log2 fold change (ZC3H8) | log2 fold change (ZC3HC1) | log2 fold change (ZCCHC9) | log2 fold change (ZDHHC17) | log2 fold change (ZDHHC20) | log2 fold change (ZDHHC5) | log2 fold change (ZDHHC7 isoform 2) | log2 fold change (ZDHHC6) | log2 fold change (ZDHHC8 isoform 3)
O=C1NC(=NCc2cccs2)S/C1=C\c1ccc2ncccc2c1 | -0.062 | 0.077 | -0.035 | 0.064 | -0.125 | 0.091 | 0.161 |  | 
O=C1c2ccccc2-c2n[nH]c3cccc1c23 | -0.001 | -0.032 | -0.009 | -0.021 | -0.044 | -0.054 | 0.01 |  | 
CC[C@H](C)[C@H](NC(=O)[C@H]([C@@H](C)CC)N(C)C(C)=O)C(=O)N[C@H](C(=O)N[C@@H](CC(C)C)C(=O)[C@@]1(C)CO1)[C@@H](C)O [epoxomicin] | -0.107 | 0.1 | -0.303 | -0.044 | -0.102 | -0.083 | 0.124 | -0.052 | -0.037
CNC(=O)c1ccccc1Nc1nc(Nc2ccc(N3CCOCC3)cc2OC)ncc1Cl | 0.019 | 0.067 | 0.058 | 0.146 | 0 | 0.006 | -0.016 |  | 
c1cn2cc(-c3ccc4cn[nH]c4c3)nc(Nc3ccc(N4CCOCC4)cc3)c2n1 [entospletinib] | -0.034 | 0.005 | 0.168 | 0.059 | -0.02 | 0.071 | 0.027 | -0.058 | 
CC(C)(O)CC(=O)NCCn1ccc2ncnc(Nc3ccc(Oc4cccc(C(F)(F)F)c4)c(Cl)c3)c21 | 0.064 | -0.179 | 0.166 | 0.062 | -0.082 | 0.033 | -0.026 | -0.932 (active) | 0.486 (active)
CCn1c(C(=O)N(C2CC2)C2CC2)cc2c3c(ncn3C)c(Nc3cc(C)n(C)n3)nc21 | -0.034 | -0.059 | 0.003 | -0.061 | -0.023 | -0.012 | 0.011 |  | 
CC(C)C[C@@H](C=O)NC(=O)[C@H](CC(C)C)NC(=O)[C@H](CC(C)C)NC(=O)OCc1ccccc1 | 0.045 | -0.101 | 0.305 | -0.057 | -0.153 | -0.029 | -0.069 |  | 
C/C(=N\NC(=O)c1cccc(S(=O)(=O)N2CCOCC2)c1)c1cc(Cl)ccc1O | -0.128 | 0.199 | -0.224 | -0.004 | -0.048 | 0.003 | 0.057 |  | 
CC(C)c1cnn2c(NCc3ccccc3)cc(NCCCCCCN)nc12 | 0.177 | -0.151 | 0.004 | -0.061 | -0.229 | 0.007 | -0.008 |  | 
CCN(CC)Cc1ccc2cc(COC(=O)Nc3ccc(C(=O)NO)cc3)ccc2c1 [givinostat] | -0.106 | 0.031 | 0.038 | 0.113 | -0.167 | -0.001 | 0.011 |  | 
CC(C)(C)Cn1c(N)nc2ccc(-c3[nH]c(C(C)(C)C)nc3-c3ccc(F)cc3)nc21 [ralimetinib] | 0.047 | 0.035 | 0.017 | -0.099 | -0.187 | -0.001 | -0.033 |  | 
Cc1ccc(C(=O)N(CCCN)[C@@H](c2nc3cc(Cl)ccc3c(=O)n2Cc2ccccc2)C(C)C)cc1 [ispinesib] | -0.016 | -0.027 | -0.353 | 0.023 | -0.076 | -0.035 | 0.126 |  | 
C[C@@H](N)c1ccc(C(=O)Nc2ccnc3[nH]ccc23)cc1 | 0.218 | -0.213 | 0.359 | -0.03 | 0.051 | 0.006 | -0.065 |  | 
Fc1ccc(Cl)cc1-c1nc(Nc2ccncc2)c2nccnc2n1 | -0.275 | 0.128 | -0.378 | -0.006 | 0.152 | -0.002 | 0.093 | -0.083 | 0.028
Cn1cncc1[C@@](N)(c1ccc(Cl)cc1)c1ccc2c(c1)c(-c1cccc(Cl)c1)cc(=O)n2C [tipifarnib] | 0.043 | -0.183 | 0.113 | 0.032 | -0.014 | 0.013 | -0.047 | 0.086 | 
Cc1cc(Nc2cc(CN3CCOCC3)c3nc(C)c(Cc4ccc(Cl)cc4F)n3n2)n[nH]1 [gandotinib] | 0.15 | -0.157 | 0.265 | 0.052 | 0.018 | -0.041 | 0.034 | -0.018 | 
O=C1NC(=O)C(c2cnc3ccccn23)=C1c1cn2c3c(cc(F)cc13)CN(C(=O)N1CCCCC1)CC2 | 0 | -0.132 | 0.229 | 0.043 | 0.079 | -0.014 | -0.021 | 0.089 | 0.029
CCCCN(Cc1ccc(C(=O)NO)cc1)C(=O)Nc1ccccc1 [Nexturastat A] | 0.106 | -0.106 | 0.311 | -0.086 | -0.149 | -0.001 | 0.052 | -0.06 | -0.151
CC(=O)c1cnc2ccc(-c3cc(Cl)c(O)c(Cl)c3)nc2c1N[C@H]1CC[C@H](CN(C)C)CC1 | 0.006 | -0.165 | 0.143 | -0.007 | 0.026 | -0.049 | -0.017 |  | 
C#Cc1cccc(Nc2ncnc3cc(OCCOC)c(OCCOC)cc23)c1 [erlotinib] | -0.091 | 0.075 | -0.099 | 0.091 | 0.163 | 0.028 | 0.09 |  | 
CO[C@H]1C[C@@H]2CC[C@@H](C)[C@@](O)(O2)C(=O)C(=O)N2CCCC[C@H]2C(=O)O[C@H]([C@H](C)C[C@@H]2CC[C@H](n3cnnn3)[C@H](OC)C2)CC(=O)[C@H](C)/C=C(\C)[C@@H](O)[C@@H](OC)C(=O)[C@H](C)C[C@H](C)/C=C/C=C/C=C/1C [zotarolimus] | 0.029 | 0.052 | -0.044 | 0.039 | -0.15 | -0.085 | -0.245 |  | 
CC[C@@H]1C(=O)N(C)c2cnc(Nc3ccc(C(=O)N[C@H]4CC[C@H](N5CCN(CC6CC6)CC5)CC4)cc3OC)nc2N1C(C)C [volasertib] | 0.207 | -0.579 (active) | 0.226 | -0.095 | 0.011 | 0.093 | -0.059 | -0.094 | 
O=C(CCCCCCC(=O)Nc1ccccc1)NO [vorinostat] | -0.039 | 0.04 | -0.065 | -0.079 | -0.021 | -0.02 | 0.006 | -0.108 | 
NC(=O)c1cnc(N[C@@H]2CCCC[C@@H]2N)nc1Nc1cccc(-n2nccn2)c1 | 0.08 | -0.054 | 0.049 | -0.003 | -0.001 | -0.01 | -0.064 |  | 
Cc1ccc(NC(=O)c2cccc(N(C)C)c2)cc1NC(=O)c1ccc(O)cc1 | 0.03 | -0.209 | 0.062 | 0.01 | 0.085 | -0.007 | 0.014 |  | 
NC(=O)c1ccc2nc(-c3ccc(Oc4ccc(Cl)cc4)cc3)[nH]c2c1 | 0.027 | -0.034 | 0.025 | -0.046 | 0.14 | 0.027 | 0.022 |  | 
Cn1cc(-c2ccc3nnc(C(F)(F)c4ccc5ncccc5c4)n3n2)cn1 | -0.056 | 0.038 | -0.081 | -0.029 | 0.048 | -0.009 | 0.091 |  | 
C[C@@H]1COCCN1c1cc(C2(S(C)(=O)=O)CC2)nc(-c2cccc3[nH]ccc23)n1 | -0.151 | 0.119 | -0.381 | 0.005 | 0.131 | -0.011 | -0.037 | 0.067 | 0.284
